# From PubChem BioAssay (NCI)
# “And” between values parts separate entries of the source, which are not always exact repeats. Equal entries are not always repeated. Compounds without any hit were thinned out: in the full panel of roughly 83,000, 20% have a hit.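 A percent growth of 40 corresponds to 60% growth inhibition; 0 means no net growth; -100 means all cells died. Active threshold: below 10.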 Unmarked numbers belong to inactive results. The source made the active and inactive calls.
# Experiments:
# Assay in all cases: NCI-60 one-dose screen, 48 h (100 = growth as untreated, 0 = no growth, -100 = all killed)
# T-47D breast = system: T-47D breast
# BT-549 breast = system: BT-549 breast
# MDA-MB-435 melanoma = conditions: 10 µM unless noted
# SW-620 colon = system: SW-620 colon
# MCF7 breast = system: MCF7 breast
# HCT-116 colon = system: HCT-116 colon
# HCC-2998 colon = system: HCC-2998 colon
# KM12 colon = system: KM12 colon
compound,measurement,setting,value
N#Cc1ccc([N+](=O)[O-])o1,growth,T-47D breast; 10 µM unless noted,85.1%
same,growth,BT-549 breast; 10 µM unless noted,101%
same,growth,MDA-MB-435 melanoma,108%
same,growth,SW-620 colon; 10 µM unless noted,106%
same,growth,MCF7 breast; 10 µM,101%
same,growth,HCT-116 colon; 10 µM unless noted,92.6%
same,growth,HCC-2998 colon; 10 µM unless noted,117%
O=C(Nc1cccc(Br)c1)Oc1cccc2cccnc12,growth,T-47D breast; 10 µM,92%
same,growth,T-47D breast; 100 µM,2.98% (active)
same,growth,BT-549 breast; 10 µM,90.5%
same,growth,BT-549 breast; 100 µM,12.7%
same,growth,SW-620 colon; 10 µM,106%
same,growth,SW-620 colon; 100 µM,25%
same,growth,MCF7 breast; 10 µM,92.9%
same,growth,MCF7 breast; 100 µM,-37.7% (active)
same,growth,HCT-116 colon; 10 µM,92.7%
same,growth,HCT-116 colon; 100 µM,1.93% (active)
same,growth,HCC-2998 colon; 10 µM,98.2%
same,growth,HCC-2998 colon; 100 µM,59.9%
same,growth,KM12 colon; 10 µM,110%
same,growth,KM12 colon; 100 µM,40.1%
Oc1c(Br)cc(Cl)cc1C(c1cc(Cl)cc(Br)c1O)C(Cl)(Cl)Cl,growth,T-47D breast; 10 µM unless noted,28.9%
same,growth,BT-549 breast; 10 µM unless noted,28%
same,growth,MDA-MB-435 melanoma,39%
same,growth,SW-620 colon; 10 µM unless noted,17.8%
same,growth,MCF7 breast; 10 µM,11.1%
same,growth,HCT-116 colon; 10 µM unless noted,4.13% (active)
same,growth,HCC-2998 colon; 10 µM unless noted,16.9%
O[C@H]1[C@H]2c3cc4c(cc3CN3CCC(=C[C@@H]1O)[C@H]23)OCO4,growth,T-47D breast; 10 µM unless noted,34.5%
same,growth,BT-549 breast; 10 µM unless noted,71.2%
same,growth,MDA-MB-435 melanoma,32.5%
same,growth,SW-620 colon; 10 µM unless noted,30.4%
same,growth,MCF7 breast; 10 µM,11.7%
same,growth,HCT-116 colon; 10 µM unless noted,13.5%
same,growth,HCC-2998 colon; 10 µM unless noted,18.9%
same,growth,KM12 colon; 10 µM unless noted,21.2%
O=C(/C=C\c1ccccc1)N1c2ccccc2CC1c1c[nH]c2ccccc12 (configuration not stated),growth,T-47D breast; 10 µM unless noted,23.4%
same,growth,BT-549 breast; 10 µM unless noted,88.6%
same,growth,MDA-MB-435 melanoma,83.8%
same,growth,SW-620 colon; 10 µM unless noted,78.2%
same,growth,MCF7 breast; 10 µM,66.2%
same,growth,HCT-116 colon; 10 µM unless noted,23.1%
same,growth,HCC-2998 colon; 10 µM unless noted,85.6%
same,growth,KM12 colon; 10 µM unless noted,64.4%
Cc1cc(C(C)(CC(C)C)c2ccc(O)c(C)c2)ccc1O,growth,T-47D breast; 10 µM unless noted,86.8%
same,growth,BT-549 breast; 10 µM unless noted,109%
same,growth,MDA-MB-435 melanoma,94.1%
same,growth,SW-620 colon; 10 µM unless noted,117%
same,growth,MCF7 breast; 10 µM,115%
same,growth,HCT-116 colon; 10 µM unless noted,93.9%
same,growth,HCC-2998 colon; 10 µM unless noted,103%
Cc1ccc(N=C=C(c2ccccc2)c2ccccc2)cc1,growth,T-47D breast; 10 µM unless noted,85.7%
same,growth,BT-549 breast; 10 µM unless noted,91.9%
same,growth,MDA-MB-435 melanoma,79.9%
same,growth,SW-620 colon; 10 µM unless noted,35.8%
same,growth,MCF7 breast; 10 µM,68.5%
same,growth,HCT-116 colon; 10 µM unless noted,15.9%
same,growth,HCC-2998 colon; 10 µM unless noted,101%
NC(=O)/C=C/C(=O)c1c(Cl)cccc1Cl,growth,T-47D breast; 10 µM unless noted,-62.4% (active)
same,growth,BT-549 breast; 10 µM unless noted,-42.4% (active)
same,growth,MDA-MB-435 melanoma,-68% (active)
same,growth,SW-620 colon; 10 µM unless noted,-71% (active)
same,growth,MCF7 breast; 10 µM,-68.9% (active)
same,growth,HCT-116 colon; 10 µM unless noted,-100% (active)
same,growth,HCC-2998 colon; 10 µM unless noted,-98.6% (active)
same,growth,KM12 colon; 10 µM unless noted,-51.4% (active)
CC(=O)C(=Cc1ccc(C=C(C(C)=O)C(C)=O)cc1)C(C)=O,growth,T-47D breast; 10 µM unless noted,29.1%
same,growth,BT-549 breast; 10 µM unless noted,12.6%
same,growth,MDA-MB-435 melanoma,7.62% (active)
same,growth,SW-620 colon; 10 µM unless noted,-11.2% (active)
same,growth,MCF7 breast; 10 µM,1.33% (active)
same,growth,HCT-116 colon; 10 µM unless noted,-56.3% (active)
same,growth,HCC-2998 colon; 10 µM unless noted,45.2%
CC1SC(=S)N(c2ccc(Cl)cc2)C1=O (configuration not stated),growth,T-47D breast; 10 µM unless noted,73.9% and 62.8%
same,growth,BT-549 breast; 10 µM unless noted,106% and 86.2%
same,growth,MDA-MB-435 melanoma,106% and 99.8%
same,growth,SW-620 colon; 10 µM unless noted,109% and 113%
same,growth,MCF7 breast; 10 µM,96.9% and 79.9%
same,growth,HCT-116 colon; 10 µM unless noted,100% and 93.4%
same,growth,HCC-2998 colon; 10 µM unless noted,90.7%
same,growth,KM12 colon; 10 µM unless noted,94.6% and 108%
CCC(CC)COC(=O)c1ccc(O)c(O)c1,growth,T-47D breast; 10 µM unless noted,43.6%
same,growth,BT-549 breast; 10 µM unless noted,50%
same,growth,MDA-MB-435 melanoma,69.8%
same,growth,SW-620 colon; 10 µM unless noted,80.5%
same,growth,MCF7 breast; 10 µM,97.5%
same,growth,HCT-116 colon; 10 µM unless noted,72.6%
same,growth,HCC-2998 colon; 10 µM unless noted,84.4%
same,growth,KM12 colon; 10 µM unless noted,61.3%
CCCCCCC(C)c1ccccc1O (configuration not stated) (tested in a mixture with another compound),growth,T-47D breast; 10 µM unless noted,94.8%
same,growth,BT-549 breast; 10 µM unless noted,108%
same,growth,MDA-MB-435 melanoma,98.7%
same,growth,SW-620 colon; 10 µM unless noted,103%
same,growth,MCF7 breast; 10 µM,116%
same,growth,HCT-116 colon; 10 µM unless noted,111%
same,growth,HCC-2998 colon; 10 µM unless noted,103%
same,growth,KM12 colon; 10 µM unless noted,107%
CCCCCCCCCCCCCCCCN(CC)CC,growth,T-47D breast; 10 µM unless noted,2.05% (active)
same,growth,BT-549 breast; 10 µM unless noted,-36.8% (active)
same,growth,MDA-MB-435 melanoma,-80.8% (active)
same,growth,SW-620 colon; 10 µM unless noted,-69.1% (active)
same,growth,MCF7 breast; 10 µM,-68.6% (active)
same,growth,HCT-116 colon; 10 µM unless noted,-52.5% (active)
same,growth,HCC-2998 colon; 10 µM unless noted,-97.1% (active)
CCC(=O)Sc1ccccc1C(=O)Nc1ccc(Cl)cc1,growth,T-47D breast; 10 µM unless noted,45.1%
same,growth,BT-549 breast; 10 µM unless noted,10.2%
same,growth,MDA-MB-435 melanoma,25.9%
same,growth,SW-620 colon; 10 µM unless noted,17.5%
same,growth,MCF7 breast; 10 µM,19%
same,growth,HCT-116 colon; 10 µM unless noted,25.8%
same,growth,HCC-2998 colon; 10 µM unless noted,85.7%
same,growth,KM12 colon; 10 µM unless noted,64.9%
